According to PubChem BioAssay AID1159580 (chemical genetic matrix, 2015):
Several values for one entry are separate records, joined by “and”; a condition that tells them apart may be missing. Identical values can stand only once. Hit rate of the full screen: of about 5,500 compounds, about 2,000 (36%) were called active. Roughly 18% stayed inconclusive and do not appear here. Cut-off read from the data, not from the text of the source: active = normalized growth mostly below about 0.91 (no sharp cut-off); inconclusive = no clear call, values can overlap the other calls; inactive = mostly above about 0.92. This is one part of the list.

Assay: chemical genetic growth profiling, strain panel (AID 1159580);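 note: tested at 20 µM; growth read once vehicle control cultures reached saturation at 30 °C; 1 = growth at the plate median or of vehicle wells; lower values mean less growth of the strain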
Conditions: growth OD

Measured: normalized growth

Cc1cc(C(C)(C)C)cc(C)c1CC1=NCCN1
inactive: S. cerevisiae deletion strains, locus YJR075W, strain HOC1, active compounds read low 1.02 | S. cerevisiae deletion strains, locus YKL009W, strain mrt4, active compounds read low 1.03 | S. cerevisiae deletion strains, locus YKL068W, active compounds read low 1 | S. cerevisiae deletion strains, locus YKL085W, strain MDH1 (second series), active compounds read low 1.02 | S. cerevisiae deletion strains, locus YKL085W, strain MDH1, active compounds read low 1.02 | S. cerevisiae deletion strains, locus YKL160W, strain elf1, active compounds read low 1.01 | S. cerevisiae deletion strains, locus YKL190W, strain CNB1, active compounds read low 1.02 | S. cerevisiae deletion strains, locus YKR001C, strain vps1, active compounds read low 0.99 | S. cerevisiae deletion strains, locus YKR026C, strain gcn3, active compounds read low 1.01 | S. cerevisiae deletion strains, locus YKR091W, strain srl3, active compounds read low 0.996 | S. cerevisiae deletion strains, locus YLL001W, strain dnm1, active compounds read low 1.03 | S. cerevisiae deletion strains, locus YLL026W, active compounds read low 0.995 | S. cerevisiae deletion strains, locus YLL041C, strain sdh2, active compounds read low 1 | S. cerevisiae deletion strains, locus YLR027C, strain aat2, active compounds read low 1.01 | S. cerevisiae deletion strains, locus YLR039C, strain RIC1, active compounds read low 0.992 | S. cerevisiae deletion strains, locus YLR058C, strain SHM2, active compounds read low 1.02 | S. cerevisiae deletion strains, locus YLR102C, strain apc9, active compounds read low 0.996 | S. cerevisiae deletion strains, locus YLR113W, strain HOG1, active compounds read low 0.997 | S. cerevisiae deletion strains, locus YLR221C, strain rsa3, active compounds read low 0.969 | S. cerevisiae deletion strains, locus YLR258W, strain gsy2, active compounds read low 1 | S. cerevisiae deletion strains, locus YLR262C, strain YPT6 (second series), active compounds read low 1.03 | S. cerevisiae deletion strains, locus YLR262C, strain YPT6, active compounds read low 1.06 | S. cerevisiae deletion strains, locus YLR268W, strain sec22, active compounds read low 0.983 | S. cerevisiae deletion strains, locus YLR320W, strain mms22, active compounds read low 0.99 | S. cerevisiae deletion strains, locus YLR330W, strain CHS5, active compounds read low 1.01 | S. cerevisiae deletion strains, locus YLR342W, strain FKS1 (second series), active compounds read low 0.99 | S. cerevisiae deletion strains, locus YLR342W, strain FKS1, active compounds read low 1 | S. cerevisiae deletion strains, locus YLR357W, strain rsc2, active compounds read low 1 | S. cerevisiae deletion strains, locus YLR370C, strain arc18, active compounds read low 1.01 | S. cerevisiae deletion strains, locus YLR371W, strain rom2, active compounds read low 1 | S. cerevisiae deletion strains, locus YLR384C, strain iki3, active compounds read low 1 | S. cerevisiae deletion strains, locus YLR418C, strain cdc73, active compounds read low 0.995 | S. cerevisiae deletion strains, locus YML016C, strain PPZ1, active compounds read low 1.01 | S. cerevisiae deletion strains, locus YML032C, strain rad52, active compounds read low 0.994 | S. cerevisiae deletion strains, locus YML120C, strain ndi1, active compounds read low 1.01 | S. cerevisiae deletion strains, locus YML124C, strain tub3, active compounds read low 0.996 | S. cerevisiae deletion strains, locus YMR058W, strain fet3, active compounds read low 1.01 | S. cerevisiae deletion strains, locus YMR078C, strain ctf18, active compounds read low 0.991 | S. cerevisiae deletion strains, locus YMR125W, strain sto1, active compounds read low 0.981 | S. cerevisiae deletion strains, locus YMR129W, active compounds read low 1 | S. cerevisiae deletion strains, locus YMR205C, strain PFK2, active compounds read low 1.02 | S. cerevisiae deletion strains, locus YMR223W, strain ubp8, active compounds read low 1 | S. cerevisiae deletion strains, locus YMR231W, strain pep5, active compounds read low 1 | S. cerevisiae deletion strains, locus YMR263W, strain SAP30, active compounds read low 1.02 | S. cerevisiae deletion strains, locus YMR307W, strain GAS1, active compounds read low 1.02 and 0.994 | S. cerevisiae deletion strains, locus YNL067W, strain RPL9B, active compounds read low 1.02 | S. cerevisiae deletion strains, locus YNL071W, strain lat1, active compounds read low 0.998 | S. cerevisiae deletion strains, locus YNL128W, strain TEP1, active compounds read low 1.03 and 0.994 | S. cerevisiae deletion strains, locus YNL153C, strain GIM3, active compounds read low 1 and 0.97 | S. cerevisiae deletion strains, locus YNL175C, strain NOP13, active compounds read low 1.02 | S. cerevisiae deletion strains, locus YNL183C, strain NPR1, active compounds read low 0.96 | S. cerevisiae deletion strains, locus YNL197C, strain WHI3, active compounds read low 1.01 | S. cerevisiae deletion strains, locus YNL209W, strain ssb2, active compounds read low 0.998 | S. cerevisiae deletion strains, locus YNL224C, strain SQS1, active compounds read low 0.987 | S. cerevisiae deletion strains, locus YNL233W, strain BNI4, active compounds read low 1.02 | S. cerevisiae deletion strains, locus YNL248C, strain rpa49, active compounds read low 0.948 | S. cerevisiae deletion strains, locus YNL250W, strain rad50, active compounds read low 1.01 | S. cerevisiae deletion strains, locus YNL271C, strain bni1, active compounds read low 0.986 | S. cerevisiae deletion strains, locus YNL298W, strain CLA4, active compounds read low 0.992 | S. cerevisiae deletion strains, locus YNL307C, strain MCK1, active compounds read low 1.01 | S. cerevisiae deletion strains, locus YNL322C, strain KRE1 (second series), active compounds read low 1.01 | S. cerevisiae deletion strains, locus YNL322C, strain KRE1, active compounds read low 1.02 | S. cerevisiae deletion strains, locus YNR049C, strain mso1, active compounds read low 0.998 | S. cerevisiae deletion strains, locus YNR052C, strain pop2, active compounds read low 0.997 | S. cerevisiae deletion strains, locus YOL006C, strain TOP1, active compounds read low 0.984 | S. cerevisiae deletion strains, locus YOL012C, strain htz1 1.06 | S. cerevisiae deletion strains, locus YOL147C, strain pex11, active compounds read low 0.998 | S. cerevisiae deletion strains, locus YOR001W, strain rrp6, active compounds read low 1.02 | S. cerevisiae deletion strains, locus YOR061W, strain CKA2, active compounds read low 1.01 | S. cerevisiae deletion strains, locus YOR069W, strain VPS5, active compounds read low 1.02 | S. cerevisiae deletion strains, locus YOR070C, strain gyp1, active compounds read low 0.992 | S. cerevisiae deletion strains, locus YOR080W, strain dia2, active compounds read low 1.01 | S. cerevisiae deletion strains, locus YOR083W, strain WHI5 (second series), active compounds read low 0.992 | S. cerevisiae deletion strains, locus YOR083W, strain WHI5, active compounds read low 0.99 | S. cerevisiae deletion strains, locus YOR106W, strain vam3, active compounds read low 1.03 | S. cerevisiae deletion strains, locus YOR136W, strain idh2, active compounds read low 0.997 | S. cerevisiae deletion strains, locus YOR144C, strain elg1, active compounds read low 1 | S. cerevisiae deletion strains, locus YOR184W, strain ser1, active compounds read low 1 | S. cerevisiae deletion strains, locus YOR231W, strain MKK1, active compounds read low 1 | S. cerevisiae deletion strains, locus YOR265W, strain rbl2, active compounds read low 1 | S. cerevisiae deletion strains, locus YOR270C, strain vph1, active compounds read low 1 | S. cerevisiae deletion strains, locus YOR290C, strain snf2, active compounds read low 0.975 | S. cerevisiae deletion strains, locus YOR316C, strain cot1, active compounds read low 0.997 | S. cerevisiae deletion strains, locus YPL051W, strain arl3, active compounds read low 1.01 | S. cerevisiae deletion strains, locus YPL055C, strain LGE1, active compounds read low 1.04 | S. cerevisiae deletion strains, locus YPL078C, strain atp4, active compounds read low 1.03 | S. cerevisiae deletion strains, locus YPL106C, strain sse1, active compounds read low 0.996 | S. cerevisiae deletion strains, locus YPL240C, strain hsp82, active compounds read low 0.991 | S. cerevisiae deletion strains, locus YPL241C, strain CIN2, active compounds read low 1.01 and 1 | S. cerevisiae deletion strains, locus YPL256C, strain CLN2, active compounds read low 0.949 | S. cerevisiae deletion strains, locus YPR119W, strain clb2, active compounds read low 0.995 | S. cerevisiae deletion strains, locus YPR141C, strain kar3, active compounds read low 1.01 | S. cerevisiae deletion strains, locus YPR163C, strain tif3, active compounds read low 1 | S. cerevisiae deletion strains, locus YPR167C, strain met16, active compounds read low 0.997 | S. cerevisiae deletion strains, strain wtn01, active compounds read low 0.994 | S. cerevisiae strains, strain wild type, active compounds read low 1.01
